± gives the standard deviation. In all, about 8,200 sequences were measured (“pre-steady-state target cleavage rate”: median about 0.024, highest 2% from about 1.3 on). The sample holds the highest values, similar sequences and a random draw of the others, so the mix is not that of the screen.
System: MIWI (PIWIL1) piRISC loaded with L1MC piRNA (30 nt)
Assay: pre-steady-state target cleavage rate (min^-1); MIWI and MILI are mouse PIWI proteins and EfPiwi is from a freshwater sponge; tags in brackets are library labels; higher = faster piRNA-guided slicing of the target
Conditions: guide: L1MC piRNA 5'p-UAACUAAAUACUAUGCAAGCUGUAGGUCCU
Experimental: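 Cleave-'n-Seq: a library of target RNAs (target site embedded in constant flanks, ACAGCATTCCGCGTTAGTGATATCCG... 5' flank; DNA-blocked outside the site) at 0.1 nM was incubated with 1 nM active mouse MILI or MIWI piRISC (synthetic 5'-monophosphorylated piRNA guide) with or without 500 nM mouse GTSF1 at 33 °C for 1 min to 16 h. Uncleaved targets were sequenced and normalised to non-target controls, and the pooled three trials were fitted to a burst-and-steady-state model to give the pre-steady-state cleavage rate (min^-1; k3 is constrained to at most 1e-4). Sequence is the target site only; target names encode pairing extent (gX:gY) and contiguous / 1-mismatch / 2-mismatch / bulge geometry. Fits with R² ≤ 0 are excluded.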

[1] = auxiliary factor: 500 nM mouse GTSF1
[2] = auxiliary factor: none (no GTSF1)

Sequence | pre-steady-state target cleavage rate [1] | pre-steady-state target cleavage rate [2]
UCCACCUACAGCUUGCAUAGUAUUUAGUUUA | 0.907 ± 0.047 | 0.0632 ± 0.014
UGGACCUACAGCUUGAAUAGUAUUUAGUUA | 1.63 ± 0.08 | 0.0423 ± 0.0078
UCGACGUACAGCUUGCAUAGUAUUUAGUUA | 1.56 ± 0.046 | 0.0711 ± 0.011
UCCUGCUACAGCUUGCCUAGUAUUUAGUUA | 0.886 ± 0.057 | 0.0207 ± 0.0037
UGGACCUACAGACUUGCAUAGUAUUUAGUUA | 1.13 ± 0.1 | 0.0446 ± 0.0075
UCCUGGAUGUGCUAGCAUAGAAUUUAGUUA | 0.00695 ± 0.0028 | 
UCCUGGAUGUGCUAGCAUAGUAUAUAGUUA | 0.0106 ± 0.0042 | 
UCCUGGAUGUCCUUGCAUACUAUUUAGUUA | 0.0164 ± 0.0047 | 0.00616 ± 0.0016
UCCUGGAUGUCGUUGCAUAGUAUUUAGUUUA | 0.022 ± 0.0057 | 0.00499 ± 0.003
UCCUCCUACAGCUUGCAUAGUUUUUACAAA | 0.185 ± 0.029 | 
UGGACCUACAGCAAGCAUAGUAUUUAGUUA | 1.34 ± 0.1 | 0.00929 ± 0.0027
UCCAGCUACAGCUUGCAUAGUAAUUAGUUA | 0.475 ± 0.038 | 0.0163 ± 0.0027
UCGACCUACAGCUUGCAUAGUAAUAAGUUA | 0.444 ± 0.047 | 
AGGAGCUACACCUUGCAUAGUAUUUAGUUA | 1.36 ± 0.044 | 0.0609 ± 0.012
UCCACCUACAGCUUGCUUAGAAUUUAGUUA | 0.2 ± 0.025 | 0.00583 ± 0.0018
UCGCCCUACAGCUUGCAUAGUAUUUAGUUA | 1.32 ± 0.055 | 0.0692 ± 0.011
UGGACCUACAGCUUGGAUAGUAUUUAGUUA | 1.65 ± 0.068 | 0.0735 ± 0.013
UCGACCUACAGCUUGGUUAGUAUUUAGUAA | 0.72 ± 0.061 | 0.00525 ± 0.002
AGGACCUACAGCUUGCAUACUUUUUAGUUA | 0.0575 ± 0.011 | 0.00783 ± 0.0023
UCCUGGAUGAGCUUGCAUAGUAUAUUAGUUA | 0.464 ± 0.04 | 0.00823 ± 0.004
UCCUGGUUCAGGUUGCAUAGUAUUUAGUUA | 0.711 ± 0.051 | 0.0138 ± 0.0041
UCCUCCUACAGCUUGCAUAGUAAAAAGUUA | 0.231 ± 0.023 | 

Sequence | pre-steady-state target cleavage rate [1] | pre-steady-state target cleavage rate [2]
UGGACCUACUGCUUGCAUUGUAUUUAGUUA | 0.868 ± 0.041 | 0.0358 ± 0.009
UCCUGGUACAGCUUGCAUAGUAAAAAGUAA | 0.109 ± 0.031 | 
UCCUGCUACAGCUUGGAAAGUAUUUAGUUA | 0.903 ± 0.053 | 0.00754 ± 0.0024
AGGACCAACAGCUUGCUUAGUAUUUAGUUA | 1.31 ± 0.066 | 0.0459 ± 0.0084
UCCUCCUACAGCUUGCAAAGUAUUUAGUUA | 1.14 ± 0.039 | 0.0317 ± 0.0066
UCCUGGAUGUCGAACCAUAGAAUAUAGUUA |  | < 0.0001
UGGACCUACAGCUUGCAUAGUAUUUCAGUUA | 0.468 ± 0.06 | 0.0318 ± 0.0065
UCCUGCUACUCGUUGCAUAGUAUUUAGAAA | 0.0557 ± 0.014 | 
AGGACCUACAGCUUGCAUAGUAUUAUAGUUA | 1.05 ± 0.078 | 0.0707 ± 0.015
UCCUCGAACAGCUUGCAUAGUAUUUAGAAA | 0.474 ± 0.043 | 0.00694 ± 0.0025
UCCUGGAACAGCUACCAUAGUAUUUAGUAA | 0.0979 ± 0.017 | 
UCCUGGAACUGCAUGCAUAGUAUUUAGUUA | 0.442 ± 0.035 | 0.00687 ± 0.0019
AGGACCAUACAGCUUGCAUAGUAUUUAGUUA | 1.06 ± 0.051 | 0.0829 ± 0.013
UCGACCUACAGCUCGCAUAGUAUUUAGUUA | 1.55 ± 0.04 | 0.0682 ± 0.013
UCCUGGUUGUGCUUGCAUAGUAUUUAGUUA | 0.584 ± 0.032 | 0.0455 ± 0.0097
UCGACCAACAGCUUGCAUAGUAAUUAGUUA | 0.972 ± 0.041 | 0.0305 ± 0.0074
UCCUGGAUCAGCUUGUAUAGUAUUUAGUUA | 1.64 ± 0.1 | 0.0468 ± 0.012
UCCUGCAACAGCUUGCAUAGUAUUUAGUAA | 1.22 ± 0.083 | 0.0736 ± 0.021
UCCUGGUACAGCUUGCCAUAGUAUUUAGUUA | 0.0951 ± 0.024 | 
UGGACCUAGUCCUUGCAUAGUAUUUACAAA | 0.0221 ± 0.0084 | 
UGGACCUACAGCUUGCAUAGUAUAAACAAA | 0.14 ± 0.028 | 
UCGACCUACAGCUUGCAUAGUAUUUAGUA | 0.778 ± 0.039 | 0.0159 ± 0.0051

Sequence | pre-steady-state target cleavage rate [1] | pre-steady-state target cleavage rate [2]
UCCUCCUACGCUUGCAUAGUAUUUAGUUA | 1.24 ± 0.045 | 0.0478 ± 0.0094
UCCUCCUACAGCUUGCAUUGUAUUUACUUA | 0.388 ± 0.031 | 0.0162 ± 0.0032
UCCUGCGACAGCUUGCAUAGUAUUUAGUUA | 1.19 ± 0.06 | 0.0863 ± 0.017
AGGACCUACAGCUUGCAUAGUAUAUAGUUA | 0.884 ± 0.066 | 0.0667 ± 0.017
UGGACCUACAGCUGCAUAGUAUUUAGUUA | 1.37 ± 0.11 | 0.00982 ± 0.0031
UCGACCUACAGCUUGACAUAGUAUUUAGUUA | 0.952 ± 0.072 | 0.00438 ± 0.0026
UCCUGGAUGUCGAACGUAAGUAUUUAAUUA | < 0.0001 | 
UGGACCUACAGCUUGCUUAGUAUUUAGUUA | 1.56 ± 0.094 | 0.0426 ± 0.011
ACGACCUACUGCUUGCAUAGUAUUUAGUUA | 1.51 ± 0.054 | 0.0792 ± 0.013
UCGACCUACAGCUUGCAUGUAUUUAGUUA | 0.479 ± 0.05 | 0.00292 ± 0.0025
UCCACCUACAGCUUGCAUAAUAUUUAGUUA | 0.552 ± 0.049 | 0.0203 ± 0.0032
UGGACUCUACAGCUUGCAUAGUAUUUAGUUA | 1.4 ± 0.066 | 0.0856 ± 0.017
UCCUGGAUGUCGAACCAUAGAUUUAGUUA | < 0.0001 | 
UCCUGGAACAGCUUGCAUAGUAUUUUAGUUA | 0.875 ± 0.046 | 0.0159 ± 0.003
UGGACCAACAGCUUGCAAAGUAUUUAGUUA | 1.38 ± 0.062 | 0.0368 ± 0.0072
UGGAGCCUACAGCUUGCAUAGUAUUUAGUUA | 1.41 ± 0.1 | 0.0757 ± 0.013
AGGACCUUCUGCUUGCAUAGUAUUUAGUUA | 1.24 ± 0.042 | 0.082 ± 0.015
UCGACCUACAGCUUGUAUAGUAUUUAGUUA | 1.7 ± 0.074 | 0.0725 ± 0.015
UGGACCUACAGCUUGCAUAGCAUUUAGUUA | 0.379 ± 0.025 | 0.0275 ± 0.0061
UGGACCAUACAGCUUGCAUAGUAUUUAGUUA | 1.3 ± 0.066 | 0.0868 ± 0.013
